# Records with an inconclusive call do not appear. Where a call stands in place of a potency, no number is given. Calls of active or inactive are those of the source. Calls follow the shape of the dose curve; as a rule, active = well fitted activation curve with a large enough effect in the repeat runs; inconclusive = weak or mixed curves; inactive = flat fitted curve, though single readings scatter.
# Test: A CellTox Green Cytotoxicity Assay to monitor cytotoxicity in HepG2 cells - 8 hour (AID 1224890); also: nearly all actives have a fitted effect of over 45% in size
# Settings: CellTox Green fluorescence; series mostly up to 76.8 µM
# Description: National Center for Advancing Translational Sciences [NCATS]
# NIH Chemical Genomics Center [NCGC]
# U.S. Environmental Protection Agency [EPA]
# National Institutes of Environmental Health Sciences [NIEHS]
# National Toxicology Program [NTP]
# Cell-based models are critical for drug discovery. Determining the natural cytotoxic effects resulting from test compounds is an essential research activity. A CellTox Green Cytotoxicity Assay to monitor cytotoxicity in real time of continues cell culture during 40 hours of the compound treatment was used to screen Tox21 10K library compounds in HepG2 cells. CellTox Green Cytotoxicity Assay is a nonlytic, homogeneous, biofluorescent method to measure cytotoxicity in cell culture after experimental manipulation. The assay system uses a proprietary asymmetric cyanine dye that is excluded from viable cells but preferentially stains the dead cell's DNA. […] Viable cells produce no appreciable increases in fluorescence. Therefore, the fluorescence signal produced by the binding interaction with dead cell DNA is proportional to cytotoxicity.
# The mixture of HepG2 cell suspension and reagents were dispensed at 600cells/6 ul/well in 1536-well tissue culture treated black solid bottom plates using a Multidrop dispenser. After the assay plates were incubated at a 37 C/5% CO2 incubator for 5 hours, 23 nL of compounds dissolved in DMSO, positive and negative controls was transferred to the assay plate by a pintool work station. The plates were incubated at 37 C for 40 hours. The fluorescence intensity were measured at 0h, 8h, 16h, 24h, 32h and 40h time points using ViewLux plate reader during compound treatment.
# Potency is read from the fitted curve at half-maximal effect.
row,SMILES,Potency
1,CCOC(=O)OC(=O)OCC,inactive
2,c1ccc(C[P+](c2ccccc2)(c2ccccc2)c2ccccc2)cc1,inactive
3,c1ccc(-c2ccc(C(c3ccccc3)n3ccnc3)cc2)cc1 (stereo not given),inactive
4,C[C@H]1O[C@@H](O[C@H]2CC[C@@]3(C)[C@H](CC[C@@H]4[C@@H]3C[C@@H](O)[C@]3(C)[C@@H](C5=CC(=O)OC5)CC[C@]43O)C2)C[C@H](O)[C@@H]1O[C@H]1C[C@H](O)[C@H](O[C@H]2C[C@H](O)[C@H](O[C@@H]3O[C@H](CO)[C@@H](O)[C@H](O)[C@H]3O)[C@@H](C)O2)[C@@H](C)O1,inactive
5,CCOc1nc(F)cc2nc(S(=O)(=O)Nc3c(Cl)cccc3C(=O)OC)nn12,inactive
6,CCN(CC)c1ccc2c(c1)Oc1cc(N(CC)CC)ccc1C21OC(=O)c2ccccc21,23.9 µM (active)
7,SC1CCCCC1,inactive
8,c1ccc(-c2ccccc2-c2ccccc2)cc1,inactive
9,COc1cc(OC)nc(NC(=O)NS(=O)(=O)Nc2ccccc2C(=O)N(C)C)n1,inactive
10,C=COCCCC,inactive
11,CC(C)C(=O)C(C)C,inactive
12,Cc1ccc2n[nH]nc2c1,inactive
13,CC(=O)CC(N)=O,inactive
14,CCOC(=O)C1=NN(c2ccc(Cl)cc2Cl)C(C)(C(=O)OCC)C1 (stereo not given),inactive
15,CC(=O)[C@]1(O)Cc2c(O)c3c(c(O)c2[C@@H](O[C@H]2C[C@H](N)[C@H](O)[C@H](C)O2)C1)C(=O)c1ccccc1C3=O,23.9 µM (active)
16,Cc1cccc2c1ccc1ccccc12,inactive
17,O=c1[nH]cccc1O,inactive
18,CC(C)=CCC[C@H](C)CC=O,inactive
19,CCC(O)CO (stereo not given),inactive
20,c1ccc2cc3c4ccccc4c4ccccc4c3cc2c1,inactive

row,SMILES,Potency
1,[Cl][Eu]([Cl])[Cl],inactive
2,Nc1cc([N+](=O)[O-])cc(Cl)c1O,inactive
3,O=C1OC(O)C(C(Cl)Cl)=C1Cl (stereo not given),inactive
4,CC/C(=C(/c1ccc(O)cc1)c1ccc(OCCN(C)C)cc1)c1ccccc1,32.3 µM (active)
5,CC(C)(C)C1=CC(=O)C(C(C)(C)C)=CC1=O,inactive
6,CC(C=O)c1ccccc1 (stereo not given),inactive
7,CC(c1cc(C(C)(C)C)cc(C(C)(C)C)c1O)c1cc(C(C)(C)C)cc(C(C)(C)C)c1O,inactive
8,Nc1cccnc1N,inactive
9,CO[Si](OC)(c1ccccc1)c1ccccc1,inactive
10,C=C(C)C1CCC(C)CC1O (stereo not given),inactive
11,Cc1c[nH]c(=O)[nH]c1=O,inactive
12,CCc1cccc(C)c1N(C(=O)CS(=O)(=O)O)C(C)COC (stereo not given),inactive
13,C=CC(C)(C)O,inactive
14,CCCOC(=O)c1ccc(O)cc1,inactive
15,CCSCC,inactive
16,O=[N+]([O-])c1ccc(CO)cc1,inactive
17,C=C(C)CCO,inactive
18,ClC(c1ccccc1)(c1ccccc1)c1ccccc1,inactive
19,CCCCCCCCSCc1cc(C)c(O)c(CSCCCCCCCC)c1,inactive
20,C/C=C/C(=O)OCC(C)C,inactive
